# Test: basal RPMI8226 mitochondrial membrane potential changes, profiling panel, cell-based, JC-1 fluorescence, 24 h, 100 nL compound (AID 1169)
# Details: RPMI8226 myeloma, JC-1 mitochondrial potential fluorescence, higher = more signal
# Also: test concentration not given here.
row,SMILES,z-score
1,CCOC(=O)C1=C[C@@H](CC)N(S(=O)(=O)c2ccc(C)cc2)[C@H]1c1ccccc1,0.649
2,COC(=O)[C@@]1(Cc2ccccc2)[C@H]2c3cc(C(=O)N(C)C)n(Cc4c(-c5ccccc5)noc4C)c3C[C@H]2CN1C(=O)c1ccccc1,0.168
3,COCCOC(=O)N1C(=O)[C@@]2(c3cc(C#CCNC(N)=O)ccc31)[C@H](c1ccccc1OCCO)N1[C@H](c3ccccc3)[C@H](c3ccccc3)OC(=O)[C@H]1[C@@H]2C(N)=O,-0.115
4,CC(C)N1C(=O)[C@@]2(c3ccc([N+](=O)[O-])cc3)CC(=O)N(CC34CC5CC(CC(C5)C3)C4)[C@@H]2c2ccc(CO)cc21,-0.361
5,CC(=O)NCCCC[C@@H]1NC(=O)[C@@H]2C[C@H](C(=O)NCCCCN(C)C)[C@H](c3ccc(O)cc3)N2C1=O,-0.293
6,Cc1ccccc1C(O)C1C=CC2C(=O)N(C)C(=O)C2N1N1CCCCC1 (centres undefined),0.207
7,CCOC(=O)C[C@H]1[C@H](OC(=O)c2ccc(C(=O)c3ccccc3)cc2)[C@@H](NC(=O)C2CCCCC2)c2cc(OCCCO)ccc2N1C(=O)c1ccccc1,0.0249
8,COc1ccc([Si](C)(C)[C@@H]2[C@@H](CC(=O)N3CCC[C@H]3CO)O[C@]3(C(=O)N(C)c4c(Br)cc(C)cc43)[C@H]2C)cc1,-0.489
9,COC(=O)[C@@]1(Cc2ccc(F)cc2)[C@H]2c3cc(C(=O)N4CCCC4)n(Cc4cccc5ccccc45)c3C[C@H]2CN1C(=O)c1ccccc1,0.127
10,C=CC(COC(C)=O)NS(=O)(=O)c1ccc(Br)cc1 (centres undefined),0.392
11,CC(C)(C)OC(=O)CC[C@@]1(C(=O)O)N=C(c2ccc(OCCCO)cc2)O[C@@H]1c1ccccc1N=[N+]=[N-],-0.759
12,CCOC(=O)C1=CCC(c2ccc(C#N)cc2)N(S(=O)(=O)c2ccc(C)cc2)C1 (centres undefined),-0.516
13,O=C1OCCC=C[C@H]2OC34C=CCN(Cc5ccccc5)C(=O)[C@H]3N(CCCO)C(=O)[C@@H]4C12 (some centres undefined),0.798
14,O=C1OCC=C[C@H]2OC34C=CCN(c5ccc(Cl)cc5)C(=O)[C@H]3N(CCCCCCO)C(=O)[C@@H]4[C@@H]12 (some centres undefined),0.231
15,COC(=O)C(CC#Cc1ccc2c(c1)[C@]1(C(=O)N2)[C@H](c2ccc(OCCO)cc2)N2[C@H](c3ccccc3)[C@H](c3ccccc3)OC(=O)[C@H]2[C@@H]1C(=O)NC[C@H](O)c1ccccc1)C(=O)OC,-1.29
16,CCOC(=O)C1=CC[C@@H](c2ccccc2Cl)N(S(=O)(=O)c2ccc(C)cc2)C1,-0.329
17,O=C1O[C@H](c2ccccc2)[C@H](c2ccccc2)N2[C@H]1[C@@H](C(=O)O)[C@]1(C(=O)Nc3ccc(C#CC4=CCCCC4)cc31)[C@H]2c1ccc(OCCO)cc1,-0.949
18,N#Cc1ccc(NN2C(C(O)c3ccc([N+](=O)[O-])cc3)C=CC3C(=O)N(c4ccccc4)C(=O)C32)cc1 (centres undefined),-0.993
19,C=C(CCCC)/C(=C/C[C@H](OC(C)=O)c1ccc(CO)o1)c1cnc2ccccc2c1,-0.143
20,O=C1OCCC=C[C@H]2OC34C=CCN(Cc5ccccc5)C(=O)[C@H]3N(CCCCCCO)C(=O)[C@@H]4C12 (some centres undefined),-0.0486
21,C[C@]1(C(=O)NCc2ccccc2)c2ccccc2C(=O)N(Cc2ccc(OC(F)(F)F)cc2)[C@H]1c1ccc(CO)cc1,-0.584
22,CC(C)NC(=O)[C@@]1(Cc2ccccc2I)c2ccccc2C(=O)N(Cc2ccccc2)[C@H]1c1ccc(CO)cc1,-0.638
23,O=C1N(CCS(=O)(=O)c2ccccc2)c2ccccc2C[C@@]12COC(c1ccc(OCCCO)cc1)=N2,-1.06
24,CC1CC/C=C\[C@H]2OC34C=CCN(Cc5ccccc5)C(=O)[C@H]3N(CCCCCO)C(=O)[C@@H]4C2C(=O)O1 (some centres undefined),-0.514

# Test: basal MM1S mitochondrial membrane potential changes, profiling panel, cell-based, JC-1 fluorescence, 24 h, 100 nL compound (AID 1170)
# Details: higher = more signal
row,SMILES,z-score
1,COCCOC(=O)N1C(=O)[C@@]2(c3cc(C#CCNC(N)=O)ccc31)[C@H](C(=O)N1CCc3cc(OC)c(OC)cc3C1)[C@H]1C(=O)O[C@H](c3ccccc3)[C@H](c3ccccc3)N1[C@@H]2c1ccc(OCCO)cc1,-0.864
2,CCOC(=O)C1=CC[C@@H](c2ccccc2)N(S(=O)(=O)c2ccc(C)cc2)[C@H]1C(=O)OCC,-1.24
3,O=C(CS)NCCCCCCNC(=O)[C@@H]1C[C@@H]2C(=O)N3CCC[C@H]3C(=O)N2[C@@H]1c1ccc(O)cc1,0.0659
4,CCOC(=O)C1=CCC(c2ccc([N+](=O)[O-])cc2)N(S(=O)(=O)c2ccc(C)cc2)C1 (centres undefined),-2.12
5,COCCOC(=O)N1C(=O)[C@@]2(c3cc(C#CCNC(N)=O)ccc31)[C@H](c1ccc(O)cc1)N1[C@H](c3ccccc3)[C@H](c3ccccc3)OC(=O)[C@H]1[C@@H]2C(=O)Nc1nc2ccccc2s1,0.189
6,O=c1cccc(CCc2ccccc2)o1,0.226
7,O=C1N(CCS(=O)(=O)c2ccccc2)Cc2ccccc2[C@H]2OC(c3ccc(OCCCO)cc3)=N[C@@]12CCS(=O)(=O)c1ccccc1,-0.848
8,CN(C)C(=O)[C@@]1(CCC(=O)OC(C)(C)C)N=C(c2ccc(OCCCO)cc2)O[C@H]1c1ccccc1,0.279
9,O=C1C2C=CC(C(O)c3ccc(-c4ccccc4)s3)N(n3cnnc3)C2C(=O)N1Cc1ccccc1 (centres undefined),0.871
10,CC(C)C(O)C1C=CC2C(=O)N(c3ccccc3)C(=O)C2N1Nc1ccc(C#N)cc1 (centres undefined),-0.44
11,COC(=O)c1ccc(C(O)C2C=CC3C(=O)N(C)C(=O)C3N2NC(=O)OC(C)(C)C)o1 (centres undefined),0.395
12,CCOC(=O)C1=C[C@@H](CC)N(S(=O)(=O)c2ccc(C)cc2)[C@H]1c1ccccc1,-0.894
13,COC(=O)[C@@]1(Cc2ccccc2)[C@H]2c3cc(C(=O)N(C)C)n(Cc4c(-c5ccccc5)noc4C)c3C[C@H]2CN1C(=O)c1ccccc1,-0.822
14,COCCOC(=O)N1C(=O)[C@@]2(c3cc(C#CCNC(N)=O)ccc31)[C@H](c1ccccc1OCCO)N1[C@H](c3ccccc3)[C@H](c3ccccc3)OC(=O)[C@H]1[C@@H]2C(N)=O,-1.08
15,CC(C)N1C(=O)[C@@]2(c3ccc([N+](=O)[O-])cc3)CC(=O)N(CC34CC5CC(CC(C5)C3)C4)[C@@H]2c2ccc(CO)cc21,-0.512
16,CC(=O)NCCCC[C@@H]1NC(=O)[C@@H]2C[C@H](C(=O)NCCCCN(C)C)[C@H](c3ccc(O)cc3)N2C1=O,-0.504
17,Cc1ccccc1C(O)C1C=CC2C(=O)N(C)C(=O)C2N1N1CCCCC1 (centres undefined),0.201
18,CCOC(=O)C[C@H]1[C@H](OC(=O)c2ccc(C(=O)c3ccccc3)cc2)[C@@H](NC(=O)C2CCCCC2)c2cc(OCCCO)ccc2N1C(=O)c1ccccc1,-0.0847

row,SMILES,z-score
1,COc1ccc([Si](C)(C)[C@@H]2[C@@H](CC(=O)N3CCC[C@H]3CO)O[C@]3(C(=O)N(C)c4c(Br)cc(C)cc43)[C@H]2C)cc1,-0.0745
2,COC(=O)[C@@]1(Cc2ccc(F)cc2)[C@H]2c3cc(C(=O)N4CCCC4)n(Cc4cccc5ccccc45)c3C[C@H]2CN1C(=O)c1ccccc1,-0.779
3,C=CC(COC(C)=O)NS(=O)(=O)c1ccc(Br)cc1 (centres undefined),0.654
4,CC(C)(C)OC(=O)CC[C@@]1(C(=O)O)N=C(c2ccc(OCCCO)cc2)O[C@@H]1c1ccccc1N=[N+]=[N-],-1.12
5,CCOC(=O)C1=CCC(c2ccc(C#N)cc2)N(S(=O)(=O)c2ccc(C)cc2)C1 (centres undefined),-1.71
6,O=C1OCCC=C[C@H]2OC34C=CCN(Cc5ccccc5)C(=O)[C@H]3N(CCCO)C(=O)[C@@H]4C12 (some centres undefined),-0.559
7,O=C1OCC=C[C@H]2OC34C=CCN(c5ccc(Cl)cc5)C(=O)[C@H]3N(CCCCCCO)C(=O)[C@@H]4[C@@H]12 (some centres undefined),1.5
8,COC(=O)C(CC#Cc1ccc2c(c1)[C@]1(C(=O)N2)[C@H](c2ccc(OCCO)cc2)N2[C@H](c3ccccc3)[C@H](c3ccccc3)OC(=O)[C@H]2[C@@H]1C(=O)NC[C@H](O)c1ccccc1)C(=O)OC,-1.35
9,CCOC(=O)C1=CC[C@@H](c2ccccc2Cl)N(S(=O)(=O)c2ccc(C)cc2)C1,-1.99
10,O=C1O[C@H](c2ccccc2)[C@H](c2ccccc2)N2[C@H]1[C@@H](C(=O)O)[C@]1(C(=O)Nc3ccc(C#CC4=CCCCC4)cc31)[C@H]2c1ccc(OCCO)cc1,-1.53
11,N#Cc1ccc(NN2C(C(O)c3ccc([N+](=O)[O-])cc3)C=CC3C(=O)N(c4ccccc4)C(=O)C32)cc1 (centres undefined),0.0361
12,C=C(CCCC)/C(=C/C[C@H](OC(C)=O)c1ccc(CO)o1)c1cnc2ccccc2c1,-0.238
13,O=C1OCCC=C[C@H]2OC34C=CCN(Cc5ccccc5)C(=O)[C@H]3N(CCCCCCO)C(=O)[C@@H]4C12 (some centres undefined),-0.248
14,C[C@]1(C(=O)NCc2ccccc2)c2ccccc2C(=O)N(Cc2ccc(OC(F)(F)F)cc2)[C@H]1c1ccc(CO)cc1,-0.0466
15,CC(C)NC(=O)[C@@]1(Cc2ccccc2I)c2ccccc2C(=O)N(Cc2ccccc2)[C@H]1c1ccc(CO)cc1,-0.715
16,O=C1N(CCS(=O)(=O)c2ccccc2)c2ccccc2C[C@@]12COC(c1ccc(OCCCO)cc1)=N2,-0.554
17,CC1CC/C=C\[C@H]2OC34C=CCN(Cc5ccccc5)C(=O)[C@H]3N(CCCCCO)C(=O)[C@@H]4C2C(=O)O1 (some centres undefined),1.12

# From PubChem BioAssay
